Results published in PubChem BioAssay AID1159580 (chemical genetic matrix, 2015).
Hit rate of the full screen: of about 5,500 compounds, about 2,000 (36%) were called active. About 18% were inconclusive and are not listed. This is one part of the list. Values without a mark were called inactive. Rule as the data show it: active = normalized growth mostly below about 0.91 (no sharp cut-off); inconclusive = no clear call, values can overlap the other calls; inactive = mostly above about 0.92.

Assay: chemical genetic growth profiling, strain panel (AID 1159580);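 also: tested at 20 µM; growth read once vehicle control cultures reached saturation at 30 °C; 1 = growth at the plate median or of vehicle wells; lower values mean less growth of the strain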
Details: growth OD

CC(C)c1ccc2c(c1)CCC1[C@](C)(CN)CCC[C@]21C (stereo partly specified)
normalized growth (S. cerevisiae deletion strains, locus YKL009W, strain mrt4, active compounds read low): 0.868 (active) | normalized growth (S. cerevisiae deletion strains, locus YKL068W, active compounds read low): 0.982 | normalized growth (S. cerevisiae deletion strains, locus YKL085W, strain MDH1 (second series), active compounds read low): 0.978 | normalized growth (S. cerevisiae deletion strains, locus YKL085W, strain MDH1, active compounds read low): 0.978 | normalized growth (S. cerevisiae deletion strains, locus YKL160W, strain elf1, active compounds read low): 0.952 | normalized growth (S. cerevisiae deletion strains, locus YKL190W, strain CNB1, active compounds read low): 0.211 (active) | normalized growth (S. cerevisiae deletion strains, locus YKR001C, strain vps1, active compounds read low): 0.0635 (active) | normalized growth (S. cerevisiae deletion strains, locus YKR026C, strain gcn3, active compounds read low): 1.02 | normalized growth (S. cerevisiae deletion strains, locus YKR091W, strain srl3, active compounds read low): 1.01 | normalized growth (S. cerevisiae deletion strains, locus YLL001W, strain dnm1, active compounds read low): 0.963 | normalized growth (S. cerevisiae deletion strains, locus YLL026W, active compounds read low): 1.01 | normalized growth (S. cerevisiae deletion strains, locus YLL041C, strain sdh2, active compounds read low): 1.02 | normalized growth (S. cerevisiae deletion strains, locus YLR027C, strain aat2, active compounds read low): 0.978 | normalized growth (S. cerevisiae deletion strains, locus YLR039C, strain RIC1, active compounds read low): 1.28 | normalized growth (S. cerevisiae deletion strains, locus YLR058C, strain SHM2, active compounds read low): 0.17 (active) | normalized growth (S. cerevisiae deletion strains, locus YLR102C, strain apc9, active compounds read low): 0.922 (active) | normalized growth (S. cerevisiae deletion strains, locus YLR113W, strain HOG1, active compounds read low): 0.999 | normalized growth (S. cerevisiae deletion strains, locus YLR221C, strain rsa3, active compounds read low): 0.953 | normalized growth (S. cerevisiae deletion strains, locus YLR258W, strain gsy2, active compounds read low): 0.948 | normalized growth (S. cerevisiae deletion strains, locus YLR262C, strain YPT6 (second series), active compounds read low): 0.959 | normalized growth (S. cerevisiae deletion strains, locus YLR262C, strain YPT6, active compounds read low): 1.1 | normalized growth (S. cerevisiae deletion strains, locus YLR268W, strain sec22, active compounds read low): 0.092 (active) | normalized growth (S. cerevisiae deletion strains, locus YLR320W, strain mms22, active compounds read low): 0.899 | normalized growth (S. cerevisiae deletion strains, locus YLR330W, strain CHS5, active compounds read low): 0.262 (active) | normalized growth (S. cerevisiae deletion strains, locus YLR342W, strain FKS1 (second series), active compounds read low): 0.269 (active) | normalized growth (S. cerevisiae deletion strains, locus YLR342W, strain FKS1, active compounds read low): 0.836 (active) | normalized growth (S. cerevisiae deletion strains, locus YLR357W, strain rsc2, active compounds read low): 0.976 | normalized growth (S. cerevisiae deletion strains, locus YLR370C, strain arc18, active compounds read low): 0.865 (active) | normalized growth (S. cerevisiae deletion strains, locus YLR371W, strain rom2, active compounds read low): 0.286 (active) | normalized growth (S. cerevisiae deletion strains, locus YLR384C, strain iki3, active compounds read low): 0.999 | normalized growth (S. cerevisiae deletion strains, locus YLR418C, strain cdc73, active compounds read low): 0.11 (active) | normalized growth (S. cerevisiae deletion strains, locus YML016C, strain PPZ1, active compounds read low): 0.513 (active) | normalized growth (S. cerevisiae deletion strains, locus YML032C, strain rad52, active compounds read low): 0.32 (active) | normalized growth (S. cerevisiae deletion strains, locus YML120C, strain ndi1, active compounds read low): 0.92 | normalized growth (S. cerevisiae deletion strains, locus YML124C, strain tub3, active compounds read low): 0.198 (active) | normalized growth (S. cerevisiae deletion strains, locus YMR058W, strain fet3, active compounds read low): 0.932 | normalized growth (S. cerevisiae deletion strains, locus YMR078C, strain ctf18, active compounds read low): 0.654 (active) | normalized growth (S. cerevisiae deletion strains, locus YMR125W, strain sto1, active compounds read low): 0.93 | normalized growth (S. cerevisiae deletion strains, locus YMR129W, active compounds read low): 1.01 | normalized growth (S. cerevisiae deletion strains, locus YMR205C, strain PFK2, active compounds read low): 0.933 | normalized growth (S. cerevisiae deletion strains, locus YMR223W, strain ubp8, active compounds read low): 0.177 (active) | normalized growth (S. cerevisiae deletion strains, locus YMR231W, strain pep5, active compounds read low): 1.03 | normalized growth (S. cerevisiae deletion strains, locus YMR263W, strain SAP30, active compounds read low): 0.642 (active) | normalized growth (S. cerevisiae deletion strains, locus YMR307W, strain GAS1, active compounds read low): 0.16 (active) | normalized growth (S. cerevisiae deletion strains, locus YNL067W, strain RPL9B, active compounds read low): 0.62 (active) | normalized growth (S. cerevisiae deletion strains, locus YNL071W, strain lat1, active compounds read low): 0.737 (active) | normalized growth (S. cerevisiae deletion strains, locus YNL128W, strain TEP1, active compounds read low): 0.279 (active) | normalized growth (S. cerevisiae deletion strains, locus YNL153C, strain GIM3, active compounds read low): 0.262 (active) | normalized growth (S. cerevisiae deletion strains, locus YNL183C, strain NPR1, active compounds read low): 0.951 | normalized growth (S. cerevisiae deletion strains, locus YNL209W, strain ssb2, active compounds read low): 0.975 | normalized growth (S. cerevisiae deletion strains, locus YNL233W, strain BNI4, active compounds read low): 0.414 (active) | normalized growth (S. cerevisiae deletion strains, locus YNL248C, strain rpa49, active compounds read low): 1.01 | normalized growth (S. cerevisiae deletion strains, locus YNL250W, strain rad50, active compounds read low): 0.936 | normalized growth (S. cerevisiae deletion strains, locus YNL271C, strain bni1, active compounds read low): 0.979 | normalized growth (S. cerevisiae deletion strains, locus YNL298W, strain CLA4, active compounds read low): 0.839 (active) | normalized growth (S. cerevisiae deletion strains, locus YNL307C, strain MCK1, active compounds read low): 0.132 (active) | normalized growth (S. cerevisiae deletion strains, locus YNL322C, strain KRE1 (second series), active compounds read low): 1.01 | normalized growth (S. cerevisiae deletion strains, locus YNL322C, strain KRE1, active compounds read low): 0.599 (active) | normalized growth (S. cerevisiae deletion strains, locus YNR049C, strain mso1, active compounds read low): 1.03 | normalized growth (S. cerevisiae deletion strains, locus YNR052C, strain pop2, active compounds read low): 0.0663 (active) | normalized growth (S. cerevisiae deletion strains, locus YOL006C, strain TOP1, active compounds read low): 0.139 (active) | normalized growth (S. cerevisiae deletion strains, locus YOL012C, strain htz1): 0.217 | normalized growth (S. cerevisiae deletion strains, locus YOL147C, strain pex11, active compounds read low): 0.0811 (active) | normalized growth (S. cerevisiae deletion strains, locus YOR001W, strain rrp6, active compounds read low): 1.02 | normalized growth (S. cerevisiae deletion strains, locus YOR061W, strain CKA2, active compounds read low): 0.417 (active) | normalized growth (S. cerevisiae deletion strains, locus YOR069W, strain VPS5, active compounds read low): 0.847 (active) | normalized growth (S. cerevisiae deletion strains, locus YOR070C, strain gyp1, active compounds read low): 0.978 | normalized growth (S. cerevisiae deletion strains, locus YOR080W, strain dia2, active compounds read low): 0.995 | normalized growth (S. cerevisiae deletion strains, locus YOR083W, strain WHI5, active compounds read low): 0.904 | normalized growth (S. cerevisiae deletion strains, locus YOR106W, strain vam3, active compounds read low): 0.92 | normalized growth (S. cerevisiae deletion strains, locus YOR136W, strain idh2, active compounds read low): 0.257 (active) | normalized growth (S. cerevisiae deletion strains, locus YOR144C, strain elg1, active compounds read low): 0.372 (active) | normalized growth (S. cerevisiae deletion strains, locus YOR184W, strain ser1, active compounds read low): 0.124 (active) | normalized growth (S. cerevisiae deletion strains, locus YOR231W, strain MKK1, active compounds read low): 0.963 | normalized growth (S. cerevisiae deletion strains, locus YOR265W, strain rbl2, active compounds read low): 0.999 | normalized growth (S. cerevisiae deletion strains, locus YOR270C, strain vph1, active compounds read low): 0.577 (active) | normalized growth (S. cerevisiae deletion strains, locus YOR290C, strain snf2, active compounds read low): 0.85 (active) | normalized growth (S. cerevisiae deletion strains, locus YOR316C, strain cot1, active compounds read low): 0.837 (active) | normalized growth (S. cerevisiae deletion strains, locus YPL051W, strain arl3, active compounds read low): 0.988 | normalized growth (S. cerevisiae deletion strains, locus YPL055C, strain LGE1, active compounds read low): 0.404 (active) | normalized growth (S. cerevisiae deletion strains, locus YPL078C, strain atp4, active compounds read low): 0.896 | normalized growth (S. cerevisiae deletion strains, locus YPL106C, strain sse1, active compounds read low): 0.939 | normalized growth (S. cerevisiae deletion strains, locus YPL240C, strain hsp82, active compounds read low): 0.988 | normalized growth (S. cerevisiae deletion strains, locus YPL241C, strain CIN2, active compounds read low): 0.865 (active) | normalized growth (S. cerevisiae deletion strains, locus YPL256C, strain CLN2, active compounds read low): 0.979 | normalized growth (S. cerevisiae deletion strains, locus YPR119W, strain clb2, active compounds read low): 0.923 (active) | normalized growth (S. cerevisiae deletion strains, locus YPR141C, strain kar3, active compounds read low): 0.92 | normalized growth (S. cerevisiae deletion strains, locus YPR163C, strain tif3, active compounds read low): 0.072 (active) | normalized growth (S. cerevisiae deletion strains, locus YPR167C, strain met16, active compounds read low): 0.731 (active) | normalized growth (S. cerevisiae deletion strains, strain wtn01, active compounds read low): 0.146 (active) | normalized growth (S. cerevisiae strains, strain wild type, active compounds read low): 0.255 (active)
